# Compound activity as filed in PubChem.
# USP10 inh = inhibitors of human USP10 deubiquitinase; purified USP10, Ub-rhodamine fluorescence, 60 min; inhibition, % at 20 µM; 47,000 compounds, 1.1% hits; AID 1645856
# USP8 block = inhibitors of human USP8 deubiquitinase. purified USP8, Ub-rhodamine cleavage fluorescence, 30 min. 47,000 compounds, 4.2% hits. AID 1645853. inhibition, % at 20 µM
# USP30 block = human USP30 deubiquitinase inhibition; Q70CQ3; 47,000 compounds, 5.3% hits; purified USP30, Ub-rhodamine cleavage fluorescence; inhibition, % at 25 µM; AID 1645860
# USP17 inh = inhibitors of human USP17 deubiquitinase; A8MUK1; purified USP17, Ub-rhodamine cleavage fluorescence, 3 h; inhibition, % at 50 µM; 47,000 compounds, 6.5% hits; AID 1645855
# USP28 inh = blocks human USP28 ubiquitin-rhodamine cleavage; Q96RU2; purified USP28, Ub-rhodamine cleavage fluorescence, 30 min; inhibition, % at 25 µM; 47,000 compounds, 3% hits
# * marks the source's active call; other numbers are inactive results; nt = no result given. This is a sample that favours compounds with a hit; in the whole collection about 13% have one here. No stated cut-off is given here; in the data, active means inhibition above about 30%; inactive means the rest.
SMILES,USP10 inh,USP8 block,USP30 block,USP17 inh,USP28 inh
COc1cccc(-c2ccc3nc(N4CCC(C(N)=O)CC4)sc3n2)c1,-3,14,8,49*,2
Cn1cc(CCNC(=O)NCc2ccccc2)c2cccnc21,1,13,24,7,15
O=C(NCCc1c[nH]c2ccccc12)C(=O)Nc1ccccc1C(=O)N1CCCC1,-5,-26,-45,-21,-9
N#Cc1cc(C(=O)c2ccc(Cl)cc2)c[nH]1,-3,-6,29,51*,28
COc1ccc(N2CCN(C3=NC(CC(=O)Nc4ccccc4)C(=O)N3)CC2)cc1 (stereo not drawn),-1,36*,25,36*,15
CC(NC(=O)[C@H](NC(=O)C1CCN(C(=O)[C@H](N)Cc2ccccc2)CC1)C(C)C)c1ccccc1 (stereo partly drawn),-2,-48,31*,1,7
COc1ccc(CCNC(=O)CSc2cn(CCNC(=O)c3ccc(F)cc3)c3ccccc23)cc1OC,0,-16,68*,50*,8
Cc1cc(C)n(Cc2c(C(=O)NCC(C)c3ccccc3)noc2C)n1 (stereo not drawn),-3,0,-26,-2,-8
COc1cccc(NC(=O)C2CC(=O)Nc3nc(SCc4ccccc4)nn32)c1 (stereo not drawn),13,8,21,5,12
O=C(COc1ncnc2scc(-c3ccccc3)c12)c1ccc(S(=O)(=O)N2CCCC2)cc1,-13,-21,-96,-16,-28
COc1ccc(NC(=O)Cn2c(=O)n(CCCCC(=O)NCc3ccco3)c(=O)c3ccccc32)cc1Cl,59*,1,-6,-18,-4
Brc1ccccc1Cc1nc(-c2ccn3cnnc3c2)no1,-5,-38,-158,-5,2
Cc1cn2nc(N3CCC(C4CCCCCN4C(=O)C4CC4)CC3)sc2n1 (stereo not drawn),2,-21,-10,-12,-8
O=C(COc1ccc(Cl)cc1)Nc1noc(-c2ccccc2)n1,50*,88*,69*,4,58*
O=C(NC1CCCC1)C(c1ccncc1)N(C(=O)c1ccco1)c1ccc2c(c1)OCCO2 (stereo not drawn),-6,48*,5,25,6
Cc1ccc2nc(-c3ccc(NC(=O)COc4ccc5c(c4)OCO5)cc3)sc2c1,13,26,3,14,1
COc1ccc2[nH]c(C(=O)N(Cc3ccccn3)Cc3ccccn3)cc2c1,-6,81*,-7,44*,1
CCN1C(=O)Cc2cc(NS(=O)(=O)c3cc(C)ccc3OC)ccc21,0,2,11,47*,0
CSc1cccc(NC(=O)C2C3C=CC4(O3)C2C(=O)N(CCN2CCCCCC2)C4C(=O)NC2CCCCC2)c1 (stereo not drawn),-4,-34,-102,6,7
COc1cccc2[nH]c(C(=O)Nc3ccc4c(c3)OCCO4)cc12,-5,-8,-94,-17,-13
Cc1ccc(C)c(NC(=O)c2c(C)sc3c(=O)n(C(C)C)cnc23)c1,-7,8,45*,44*,-2
Cc1nc(C2CCCN(S(C)(=O)=O)C2)nc2c1CCC(=O)N2CC1CCCCC1 (stereo not drawn),-3,7,1,1,-4
O=C(CSc1nc2cc(S(=O)(=O)Nc3ccccc3Cl)ccc2o1)Nc1ccc(N2CCOCC2)cc1,26,9,53*,nt,23
COc1cc(C2CCN(C(=O)Nc3cccc(C)c3)CC2)on1,1,14,-15,1,6
N#Cc1ccc(NC(=O)Nc2cccn(Cc3c(F)cccc3Cl)c2=O)cc1,-4,89*,-27,78*,41*
SMILES,USP10 inh,USP8 block,USP30 block,USP17 inh,USP28 inh
Cc1cccc2cc3c(nc12)N(S(=O)(=O)c1ccc(F)cc1)CC3,3,4,-4,3,2
Cc1ccc(C(=O)Nc2cnc(N3CCOCC3)nc2)cc1C,-6,-5,5,-4,40*
COc1c(O)cc(O)c(C(=O)O)c1C(O)C(C)=O (stereo not drawn),-4,-4,-88,-14,1
Cc1c(C(=O)NCc2ccccc2)oc2ccc3c(c12)C(O)CC1(CCCCC1)O3 (stereo not drawn),7,3,11,3,17
COc1cccc(-c2noc(NCCc3ccc(SC)cc3)n2)c1,8,6,-5,-5,32*
CCOC(=O)c1c(C)oc2nc(CSc3ccccc3)[nH]c(=O)c12,-2,-7,-4,12,61*
Cc1cc(-c2cc3nc4c(c(=O)n3[nH]2)CN(Cc2cccs2)CC4)no1,-4,-63,-4,7,-5
CC1CCc2c(sc3[nH]c(=O)n4nc(-c5ccncc5)nc4c23)C1 (stereo not drawn),-2,-4,-4,3,-7
O=c1c2ccccc2nnn1CN1CCCC(c2nc3ccccc3s2)C1 (stereo not drawn),6,14,6,4,-8
COc1ccc2c(c1)CCc1c-2n[nH]c1C(=O)Nc1ccccc1OC,0,1,-35,50*,-7
COc1cc2c(=O)c(C(=O)c3ccc(F)cc3)cn(CC(=O)Nc3ccc(F)cc3)c2cc1OC,22,6,-19,33*,1
Cc1ccc(-c2cc3cccnc3n2CCC(=O)N2CCCC2)cn1,-5,-5,-9,-5,1
COc1ccc(NC(=O)c2ccc(Nc3nnc(C)c4ccccc34)cc2)cc1,5,1,17,23,66*
Nc1c(-c2nc(-c3ccc(F)cc3)no2)nnn1-c1ccccc1F,1,35*,0,5,-6
C[C@@]12C[C@H](CN)N(C(=O)CCc3cccnc3)[C@@H]1CCCC[C@H]2O,-1,-3,3,7,-1
Cc1ccc(NCc2cc3c(C(C)(C)C)nn(-c4ccc(Cl)cc4)c3[nH]c2=O)cc1,15,84*,-58,62*,23
Cc1c(C(=O)O)oc2c1/C(=N\O)CCC2,-1,-2,-3,-14,-3
Nc1c(C(=O)c2ccco2)sc2c1c(=O)[nH]c(=O)n2Cc1ccc2c(c1)OCO2,-7,54*,-441,4,-58
COc1ccc2nc(Nc3nc(-c4cnc(N5CCOCC5)nc4C)cc(=O)[nH]3)nc(C)c2c1,-1,1,10,52*,2
COc1ccc(NC(=O)CSc2ccc(F)cc2)cc1,0,18,34*,28,29
O=C(CCCC(=O)c1ccccc1)Nc1ccc(O)cc1,0,35*,-9,12,13
Cc1cccc(C(=O)Nc2c(C(=O)N3CCOCC3)oc3ccccc23)c1,4,12,18,6,24
CCOC(=O)c1noc2nc(C)n(Cc3nc(-c4ccc(OC)cc4)oc3C)c(=O)c12,-3,-7,-3,0,-1
O=C(c1cccc(Cl)c1)N1CCCC(c2nnc(-c3ccccc3)o2)C1 (stereo not drawn),-5,11,19,9,5
CCn1ncc(CN(C)C(=O)Nc2ccc(Cl)cc2)c1C,0,17,32*,16,9
COc1cccc(-c2noc(-c3occc3Br)n2)c1,-2,5,4,40*,30
